Compounds without any hit were thinned out: in the full panel of roughly 83,000, 20% have a hit.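 Method: cells in 96-well plates; compound added at one concentration; 48 h incubation; percent growth measured; values under 10 scored active.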 A number with no mark means an inactive call. Active and inactive are the calls of the source.

Holding throughout (assay): NCI-60 one-dose screen, 48 h (100 = growth as untreated, 0 = no growth, -100 = all killed)
What all share (settings): 10 µM unless noted

Test [1] relates to HCT-15 colon.
In test [2] the test system is HT29 colon.
For test [3], the system named is SNB-75 CNS.
Test [4] deals with SNB-19 CNS.
The subject of test [5] is U251 CNS.
The subject of test [6] is PC-3 prostate.
Test [7] deals with SK-MEL-5 melanoma.
The subject of test [8] is UACC-62 melanoma.
Test [9] deals with LOX IMVI melanoma.
The test system of test [10] is SK-MEL-28 melanoma.

For the molecule `COC(=O)c1ccc2c(c1)c1c(C)c3cnccc3c(C)c1n2C`, the growth was -8.77% (active) in test [1]; -10.9% (active) in test [2]; 8.05% (active) in test [3]; -1.59% (active) in test [4]; -16.5% (active) in test [5]; 5.43% (active) in test [6]. In addition, the growth was -91.3% (active) in test [7], -82.3% (active) in test [8], -55% (active) in [9] and -54.5% (active) in test [10].
In the case of `COc1cc([C@@H](CCO)C[C@H](C)c2ccc3ccccc3c2)cc(OC)c1OC`, the growth in test [1] is 26.3%; in test [2] it was 11.2%; in test [3], -10% (active); in test [4], 37.8%; in [5], 27.8%; in test [6] it was 29.7%. Besides, the results for the growth in test [8], in [9] and in test [10] were 39.2%, 39.2% and 61.8%, respectively.
Regarding `O=C1/C(=C/c2ccc(Cl)cc2)CN(C(=O)C(Cl)Cl)C/C1=C\c1ccc(Cl)cc1`, the growth in test [1] was -70% (active); in test [2], -31% (active); in test [3], -84% (active); in [4] it was -92% (active); in test [5], -94.3% (active); in [6], -38.4% (active). In addition, the growth in test [7] was -89.3% (active); in [8] it was -59.6% (active); in test [9] it was -93.1% (active); in test [10], -81.5% (active).
With `C#CCOc1cccc(Nc2ncnc3cc(NC(=O)CCl)ccc23)c1`, the growth was -53.5% (active) in test [1]; -78.9% (active) in test [2]; -49.9% (active) in [3]; -88% (active) in test [4]; -78.9% (active) in test [5]; -83.8% (active) in [6]. The figures for the growth in test [8], in test [9] and in [10] were -73.9% (active), -67.3% (active) and -30.6% (active), respectively.
Turning to `N#Cc1c(-c2ccc(Br)cc2)nc2c(N=Nc3ccc(S(N)(=O)=O)cc3)c(N)nn2c1N`, the growth in test [1] was 94.3%; in test [2], 42.8%; in test [3] it was 56.9%; in [4], 61.6%; in test [5] it was 41.3%; in test [6], 37.6%. In addition, the growth was 45.8% in test [7], 72.4% in test [8], 28.9% in test [9] and 63.2% in [10].
`Cc1ccc2nc(-c3ccc(C(=O)N/N=C/c4ccc([N+](=O)[O-])cc4)cc3)[nH]c2c1`: the growth was 102% in test [1]; 102% in test [2]; 97.1% in test [3]; 104% in test [4]; 107% in test [5]; 98.2% in test [6]. Also, the growth is 98.5% in [7], 97.4% in test [8], 98.8% in test [9] and 112% in test [10].
For the molecule `CCN(CC)CCOc1ccc(Nc2ncc3cc(-c4c(Cl)cccc4Cl)c(=O)n(CCOC)c3n2)cc1`, the growth in test [1] is 12.9%; in test [2], -22.6% (active); in test [3], -39.9% (active); in test [4] it was 18.4%; in [5], 0.141% (active); in [6], 60%. In addition, the growth in test [7] was 13.6%; in test [8], 32.1%; in [9], -77.6% (active); in test [10] it was 36.9%.
For the molecule `CSc1ccc2c3c(n(C[C@H](O)CO)c(=O)c2c1)-c1ccccc1C3=O`, the growth in [1] was 18.6%; in [2], 16.5%; in [3] it was 61.2%; in test [4], 32.6%; in [5] it was 14.2%; in test [6], 44.5%. Also, the growth was 44.3% in [7], 37.5% in test [8], -3.11% (active) in test [9] and 72.3% in test [10].
Consider `Cc1cc(O)c(=O)cc2c1C[C@H]1CC(C)(C)/C=C/C[C@]3(C)Oc4cc(=O)c(O)cc(C)c4C[C@H]3C[C@H](O)[C@@]1(C)O2`, for which the growth is 17.3% in [1]; 7.77% (active) in [2]; 23.5% in test [3]; 4.62% (active) in test [4]; 2.67% (active) in test [5]; 10.2% in test [6]. Also, the growth was -9.26% (active) in [7], -56.5% (active) in test [8], 6.33% (active) in test [9] and 5.5% (active) in test [10].
As for `Cc1cc(=O)oc2cc(Oc3nc(Br)cn4c(Br)cnc34)ccc12`, the growth was 95.6% in [1]; 99.9% in test [2]; -2.07% (active) in test [3]; 74.6% in test [4]; 47.6% in test [5]; 82.1% in test [6]. The growth in [7] is 40.3%; in test [8], 85.2%; in test [9], 74.3%; in test [10], 104%.
Take `COCCn1cc(-c2nc(-c3cn(CCOC)c4ncccc34)cs2)c2cc(F)ccc21`: the growth in test [1] is 17.8%; in [2], 57.6%; in test [3] it was 77.4%; in test [4] it was 90.4%; in test [5] it was 69.8%; in [6], 39.2%. The growth in test [8] was 61.8%; in test [9], 64.3%; in [10] it was 91%.
`CC(=O)c1c(Nc2cccc(F)c2)[nH]c2c(Cl)cc(Cl)c(Cl)c2c1=O`: the growth in test [1] is 8.24% (active); in test [2], 4.86% (active); in [3], -9.54% (active); in test [4], 16.6%; in test [5], 3.22% (active); in test [6] it was 10.3%. In addition, the growth is -68.7% (active) in [7], -18.7% (active) in test [8], 9.99% (active) in test [9] and 5.27% (active) in [10].
As to `COC(=O)c1sccc1-c1cc(O)c(C(=O)Nc2ccccc2)s1`, the growth was 97.7% in [1]; 90% in test [2]; 72% in test [3]; 107% in [4]; 101% in test [5]; 90.4% in [6]. Also, the growth in test [7] is 102%; in [8], 91.2%; in test [9], 96.6%; in [10], 110%.
For `CCN(CCNc1ccc(C)c2sc3cc(Cl)ccc3c(=O)c12)CC(C)(C)O`, the growth in test [1] was 17.5%; in [2], 21.7%; in test [3] it was 68.5%; in test [4] it was 71%; in test [5], 46.3%; in test [6] it was 81.2%. Besides, the growth was 63.4% in test [7], -60.1% (active) in test [8], 41.8% in test [9] and -33% (active) in test [10].
As to `COc1cc(/C=C/c2cc(/C=C/c3ccc(O)c(OC)c3)n(C(=O)Nc3ccc(Cl)cc3)n2)ccc1O`, the growth is 7.86% (active) in [1]; -11.1% (active) in [2]; 18.7% in test [3]; 9.25% (active) in test [4]; 4.31% (active) in test [5]; 4.24% (active) in test [6]. For the same molecule, the growth in [7] is -29.7% (active); in test [8] it was 4.06% (active); in test [9] it was 3.04% (active); in test [10], 12.7%.
As for `CCOC(=O)C/C(=N\Nc1cc(=O)[nH]c2ccc(C)cc12)C(=O)OCC`, the growth in test [1] is 103%; in test [2], 112%; in test [3] it was 94.7%; in test [4] it was 97.8%; in test [5] it was 103%; in test [6], 91.4%. Further, the growth was 91.1% in test [8], 102% in [9] and 99.3% in test [10].
Take `O=C1C=C(SCCO)C(=O)c2ccccc21`: the growth in test [1] is -68.5% (active); in test [2], 95.7%; in test [3], -83.9% (active); in test [4] it was 15%; in test [5], -37.2% (active); in test [6], 62.3%. In addition, the growth in [7] was -98% (active); in test [8], 22.3%; in test [9], -57.5% (active); in test [10], 42.9%.
`CCOC(=O)CNC1=C(Cl)C(=O)N(Cc2ccc(Cl)cc2)C1=O`: the growth was 110% in test [1]; 105% in test [2]; 97.9% in [3]; 98.6% in test [4]; 100% in test [5]; 97.7% in test [6]. Also, the growth is 102% in test [7], 104% in [8], 95.9% in test [9] and 106% in [10].
`COc1ccc(C2C3=C(COC3=O)N(CCO)c3cc4c(cc32)OCO4)cc1OC` (stereo not drawn): the growth is 77% in test [1]; 39.9% in test [2]; 71% in test [3]; 88.1% in test [4]; 97.9% in [5]; 58.3% in test [6]. Besides, the growth was 67.9% in test [7], 71.8% in test [8], 77.2% in test [9] and 89% in test [10].
On to `CC[C@@H](C(=O)[C@@H](C)[C@@H](O)[C@H](C)[C@@H]1O[C@@H]([C@@H](CC)C(=O)ONC(=O)c2ccccc2O)CC[C@@H]1C)C1O[C@]2(C=CC(=O)[C@]3(CC[C@@](C)([C@H]4CC[C@](O)(CC)[C@H](C)O4)O3)O2)[C@H](C)C[C@@H]1C` (stereo partly drawn), for which the growth was 44.5% in test [1]; 33.9% in test [2]; 64.3% in test [3]; 48.4% in test [4]; 32.1% in test [5]; 31.3% in [6]. Moreover, the growth was 63.3% in test [8], 45.4% in test [9] and 73.3% in test [10].
As for `Cc1cc(O)cc(-c2nn(C)cc2-c2cc(N3CCOCC3)nc(-c3cccnc3)n2)c1`, the growth in test [1] was 22.7%; in test [2], 17.4%; in test [3], 1.48% (active); in test [4] it was 33.8%; in test [5], 21.5%; in [6], 22.7%. The values for the growth in test [8], in test [9] and in test [10] were 18.1%, 25.6% and 46.8%, respectively.
As for `CCN(CC)CCN1C(=O)c2c(c3c4ccccc4[nH]c3c3ccc4ccccc4c23)C1=O`, the growth is -74.4% (active) in [1]; -45.5% (active) in test [2]; 76.1% in [3]; 84.9% in [4]; -74.6% (active) in test [6]; -23% (active) in test [7]. Also, the results for the growth in test [8], in [9] and in test [10] were 76.8%, -88.3% (active) and 0.268% (active), respectively.

The values above are taken from PubChem BioAssay (NCI).
